Data on nine molecules can be found in PubChem BioAssay (NCI).

Holding throughout (assay): NCI-60 one-dose screen, 48 h (100 = growth as untreated, 0 = no growth, -100 = all killed)
Common to all, as to conditions: 10 µM unless noted

The test system of experiment [1] is SR leukemia.
Experiment [2] deals with RPMI-8226 leukemia.
Experiment [3] relates to OVCAR-8 ovarian.
Experiment [4] deals with OVCAR-5 ovarian.
The subject of experiment [5] is OVCAR-4 ovarian.
Experiment [6] has as its system SK-OV-3 ovarian.
The subject of experiment [7] is IGROV1 ovarian.
Experiment [8] concerns OVCAR-3 ovarian.
For experiment [9], the system named is HS 578T breast.
The test system of experiment [10] is NCI/ADR-RES ovarian.
The test system of experiment [11] is BT-549 breast.
The subject of experiment [12] is MDA-MB-435 melanoma.
For experiment [13], the system named is SW-620 colon.
In experiment [14] the test system is MCF7 breast.
The subject of experiment [15] is HCT-116 colon.
Experiment [16] concerns HCC-2998 colon.
The subject of experiment [17] is KM12 colon.
Experiment [18] concerns T-47D breast.

Compounds without any hit were thinned out: in the full panel of roughly 83,000, 20% have a hit.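 Assay: single dose, 48 h. Readout: percent growth (0 = no net growth; negative = cell death). Active: <10.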 A number with no mark means an inactive call. Calls of active or inactive are those of the source.

On to `COc1ccc(C2CC(=O)Nc3c2c(C)nn3-c2nc3ccccc3[nH]2)cc1` (configuration not stated), for which the growth in experiment [1] was -36% (active); in [2], 20.4%; in experiment [3], 108%; in experiment [4], 112%; in experiment [5] it was 121%; in [6], 122%. For the same molecule, the growth in experiment [7] was 12.6%; in experiment [8], 18.3%; in [9], 61.7%; in [10], 96.3%; in [11], 113%; in experiment [12], 99.9%. Also, the growth in experiment [13] was 48.2%; in experiment [14] it was 91.6%; in [15], 108%; in experiment [16], 112%; in [17], 30.4%.
Take `Cc1cc2cc3cc(C)c(N(C)C)cc3nc2cc1N(C)C`: the growth in [1] is 25%; in experiment [2], -0.205% (active); in [3] it was 22.5%; in [4] it was 53.9%; in [5], 32.4%; in experiment [6], 17.7%. For the same molecule, the growth in experiment [7] is -13.8% (active); in experiment [8], -25.5% (active); in experiment [9] it was 31.7%; in experiment [10], 82.5%; in experiment [11], -11.6% (active); in experiment [12], 29.1%. For the same molecule, the growth in experiment [13] is 17.7%; in experiment [14], 13.5%; in experiment [15], 13.7%; in experiment [16], 23.7%; in [17] it was 3.92% (active).
Turning to `CCOC(=O)C(C#N)C1CCCCC1` (configuration not stated), the growth in experiment [1] is 84.3%; in [2], 99.1%; in [3] it was 103%; in [4], 99.8%; in experiment [5] it was 118%; in experiment [6], 109%. Further, the growth in [7] was 101%; in experiment [8], 96.9%; in experiment [9], 122%; in experiment [10], 98.5%; in [11] it was 90.1%; in experiment [12], 97.6%. Besides, the growth in experiment [13] was 106%; in [14] it was 123%; in [15] it was 99.4%; in experiment [16], 102%; in experiment [17] it was 107%.
Turning to `CCN(CC)Cc1cc(Nc2c3ccc(Cl)cc3nc3c(C)cccc23)ccc1O`, the growth in [1] was -18.9% (active); in experiment [2] it was -14.6% (active); in experiment [3] it was -42.6% (active); in experiment [4], -37.7% (active); in [5] it was -96% (active); in [6] it was -10.3% (active). In addition, the growth in experiment [7] was -49.3% (active); in [8] it was -71.6% (active); in [9], -24.4% (active); in experiment [10], -49.8% (active); in experiment [11], -54.3% (active); in experiment [12] it was -89.6% (active). Besides, the growth in [13] is -14% (active); in experiment [14] it was -61.6% (active); in experiment [15] it was -73.2% (active); in experiment [16] it was -95% (active); in experiment [17] it was -45.4% (active).
As to `COc1cccc(-c2nc3sccn3c2-c2ccnc(NCCCNS(=O)(=O)c3ccccc3)c2)c1`, the growth in experiment [1] was 53.7%; in experiment [2], -17.4% (active); in experiment [3], 17.6%; in [4], 92%; in [5], 27.6%; in experiment [6], 79.2%. For the same molecule, the growth in experiment [7] was 39.6%; in experiment [8], 38.7%; in experiment [9], 66.8%; in [10] it was 12.7%; in experiment [11], 2.07% (active); in experiment [12], 38.5%. For the same molecule, the growth was 59% in experiment [13]; 46.2% in experiment [14]; 12.2% in experiment [15]; 67.4% in [16]; 29.2% in experiment [17].
Consider `COc1ccc(C2c3ccc4ccccc4c3Oc3ncnc(N)c32)cc1` (configuration not stated), for which the growth is 46% in [1]; 86% in [2]; 92.8% in experiment [3]; 97.9% in experiment [4]; 89% in [5]; 62.1% in [6]. Also, the growth in [7] is 64.3%; in experiment [8] it was 88%; in [9] it was 82.2%; in experiment [10] it was 74.7%; in [11], 88.3%; in experiment [12], 8.46% (active). Besides, the growth in experiment [13] is 76.8%; in [14] it was 68.1%; in experiment [15], 92.9%; in experiment [16], 104%; in [17], 72.4%.
Take `Cc1ccc(SCN2CCN(c3cccc(Cl)c3)CC2)cc1`: the growth in experiment [1] was 91.7%; in experiment [2] it was 164%; in [3], 110%; in experiment [4], 112%; in experiment [5], 108%; in [6], 111%. Besides, the growth in experiment [7] is 80.4%; in experiment [8], 106%; in experiment [9], 111%; in experiment [10], 98.9%; in experiment [11], 62.7%; in [12], 89.7%. For the same molecule, the growth is 107% in [13]; 85.2% in experiment [14]; 91.6% in [15]; 100% in experiment [16]; 104% in experiment [17].
Take `CC1=C(C)C(=O)OC([C@](C)(O)[C@]2(O)CC[C@@]3(O)[C@@H]4C[C@H]5O[C@]56CC=CC(=O)[C@]6(C)[C@H]4CC[C@]23COC(=O)c2ccc(C)o2)C1` (some centres not stated): the growth in experiment [1] was 2.88% (active); in [2], -17.3% (active); in experiment [3], -13.8% (active); in [4] it was -69.8% (active); in experiment [5], -32.9% (active); in experiment [6], -51.7% (active). The growth is -54.4% (active) in [7]; 3.52% (active) in experiment [9]; 14.5% in experiment [10]; -57.1% (active) in experiment [18]; -49.3% (active) in experiment [11]; -76.9% (active) in experiment [12]. In addition, the growth was -55.6% (active) in experiment [13]; -66.2% (active) in experiment [14]; -43.5% (active) in experiment [15]; -73.7% (active) in experiment [16]; -69% (active) in [17].
Turning to `C=C1CC[C@@H]2[C@](C)(COC(C)=O)[C@H](OC(C)=O)CC[C@@]2(C)[C@@H]1CC(Nc1ccc(S(=O)(=O)Nc2nc(C)cc(C)n2)cc1)C1=CCOC1=O` (some centres not stated), the growth was 22.2% in [1]; 2.24% (active) in [2]; 62% in [3]; 103% in experiment [4]; 65% in [5]; 112% in experiment [6]. The growth in [7] is 81.5%; in experiment [9], 99.8%; in [10] it was 66.6%; in experiment [18] it was 68.8%; in experiment [12], 67%; in experiment [13], 40%. Further, the growth in [14] was 40.3%; in experiment [15] it was 39.2%; in [16], 100%; in experiment [17], 64.7%.
